Source: PubChem
Sampled rows, rich in hits. Any-hit rate of the full collection: about 19%.
IL1B secr inh – inflammasome signaling inhibition, IL-1 beta readout; THP-1 LPS/ATP IL-1B secretion, AlphaLISA, 16 h; hits give low values; activity change, % at 57.5 µM; 360,000 tested, 4.7% active; AID 743279; in the data active means activity change below about -50%; inconclusive means mostly about -30% to -49%
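THP-1 cells pretreated 1 hr with compounds (up to 57.5 uM final), then stimulated with LPS (250 ng/mL final) plus ATP (1.25 mM final); secreted IL-1B measured by AlphaLISA after 16 hr, decreased signal indicating inhibition.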
DT40 TDP1 no CPT – qHTS for Inhibitors of human tyrosyl-DNA phosphodiesterase 1 (TDP1): qHTS in cells in absence of CPT | Potency, µM (highest dose often 46.2 µM), without a hit: top-dose activity change, negative = growth inhibition, hits mostly inhibitors | AID 686978, 2013 | 420,000 tested, 15% active | DT40 Tdp1-/- hTDP1 cells, no CPT, ATP luminescence, 48 h; further: potency means the concentration at half of the fitted maximal effect; nearly all actives have a fitted effect of over 55% in size
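Luminescent ATP content (CellTiter-Glo) served as the growth readout. Knockout chicken DT40 cells expressing human TDP1 were exposed to compounds without camptothecin for a minimum 48 hr at 37 °C.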
HT1080 IDH1KD tx – kills HT-1080 cells with IDH1 knockdown; HT-1080 IDH1 knockdown viability, ATP luminescence, 48 h; 360,000 tested, 2% active; Potency, µM (doses to about 46.1 µM), inactives show top-dose activity, negative = toxicity, actives largely listed as cytotoxic;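 further: potency means the concentration at half of the fitted maximal effect; 0% = DMSO wells and -100% = cell-free medium wells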
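After a 2 h attachment period, IDH1KD HT-1080 cells took pin-transferred compound for 48 h at 37 °C; ATP-based luminescence after 10 min room-temperature reagent incubation reported viability.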
HT1080NT lethal – kills 2HG-producing HT-1080-NT fibrosarcoma cells. 360,000 tested, 1.6% active. AID 686970. Potency, µM (top dose mostly 46.1 µM), for inactives: at the highest dose activity, negative = less viability, usual class: cytotoxic. HT-1080-NT fibrosarcoma viability, CellTiter-Glo ATP luminescence, 48 h;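 further: NT is the 2HG producing partner of a matched IDH1 knockdown line; potency means the concentration at half of the fitted maximal effect; 0% = DMSO-treated cells and -100% = media-only wells without cells; nearly all actives have a fitted effect of over 55% in size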
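750 cells/well, RPMI + 5% FBS; 2 h settle, compound pin-transfer, 48 h at 37 degrees C. CellTiter-Glo 10 min RT, luminescence. Normalized to DMSO and media-only wells.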
TDP1 cell CPT – DT40-hTDP1 cell growth loss with CPT | 420,000 tested, 12% active | chicken DT40 Tdp1-/-;hTDP1 cells + 20 nM CPT, ATP luminescence, 48 h | Potency, µM (titrated, usually from 46.2 µM), without a hit: at the highest dose activity change, negative = growth inhibition, actives largely listed as inhibitors; further: potency means the concentration at half of the fitted maximal effect; nearly all actives have a fitted effect of over 55% in size
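Chicken DT40 Tdp1-/- cells stably complemented with human TDP1 were seeded at 400 cells/well in medium containing 20 nM camptothecin, exposed to pin-transferred compounds, and grown at 37 °C for at least 48 hr. Viability was read as ATP luminescence.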
Numbers without * were called inactive; ? = inconclusive; · = not tested or not shown; [ ] = dose if it differs, or a comment. Unless noted, the call rests on the fitted dose curve; in most records, active means well fitted curve in the direction sought with a large enough effect; inconclusive means small, poorly fitted or top-dose-only effect, or another doubt; inactive means no such curve, though single readings can be large; an effect the other way counts as inactive or inconclusive. Unless noted, on the % scale 0 is the no-effect control and ±100 the full control effect.

SMILES	IL1B secr inh	DT40 TDP1 no CPT	HT1080 IDH1KD tx	HT1080NT lethal	TDP1 cell CPT
Cc1ccc(CN(C(=O)c2cc(=O)c3cc(C)cc(C)c3o2)C2CCS(=O)(=O)C2)cc1 (stereo not drawn)	-16	18µM*	-1%	-4%	?
O=C(COC(=O)CNC(=O)c1ccccc1)Nc1nnc(-c2ccccc2)o1	-10	10%	-3%	-2%	-28%
COc1cc(NC(=O)CN2c3cccc4cccc(c34)S2(=O)=O)cc(OC)c1OC	-13	21µM*	?	-11%	?
COc1ccc(S(N)(=O)=O)cc1C(=O)NNC(=O)C1COc2ccccc2O1 (stereo not drawn)	20	2%	-1%	2%	-12%
Cc1cc(F)ccc1C(O)c1ncc(-c2ccccc2)[nH]1 (stereo not drawn)	43	-18%	-9%	-9%	-27%
COCc1cc(CN2CCN(Cc3ccsc3)C(CCO)C2)ccc1OC (stereo not drawn)	23	-1%	0%	13%	6%
CC(=O)c1ccc2c(c1)C1C=CCC1C(c1cc3c(cc1Br)OCO3)N2 (stereo not drawn)	97	4.6µM*	3.7µM*	5.8µM*	3.7µM*
S=c1[nH]nc(-c2ccc(Br)o2)n1Cc1ccccc1	-7	21µM*	?	-1%	?
COCOCCn1cc(CN2CCS(=O)(=O)N(Cc3ccc(-c4cccc(CO)c4)cc3)C(CC(C)C)C2=O)nn1 (stereo not drawn)	7	?	9%	6%	?
CC(C)Nc1nc(Cl)nc(Nc2ccccc2)n1	-24	-11%	-6%	-2%	-16%
CCCCCCCN1CCC(=O)N([C@H](CO)CC(C)C)CC1	-1	23µM*	1%	-12%	?
COc1ccc(S(=O)(=O)N2CCCCCC2)cc1C(=O)N(C)Cc1ccc(OC)c(OC)c1OC	-15	23µM*	9%	-3%	?
CCOC(=O)N1CCN(Cc2cc(Cl)c3cccnc3c2O)CC1	62	0.46µM*	3.3µM*	5.8µM*	0.82µM*
CC1CCN(S(=O)(=O)c2cc([N+](=O)[O-])ccc2Cl)CC1	-1	?	-12%	-8%	-17%
N#CCSc1ccc(-c2nc3ccccc3[nH]2)cn1	?	23µM*	?	-27%	?
CCC(c1nnnn1C1CCCC1)N(Cc1cccs1)Cc1cc2cc(C)ccc2[nH]c1=O (stereo not drawn)	-54*	21µM*	0%	6%	18µM*
Cc1cccc(/C=C/c2nc3ccccc3c(=O)[nH]2)c1	3	15µM*	?	?	21µM*
Cc1cc(Cl)ccc1C(O)c1ncc(-c2ccc3ccccc3c2)[nH]1 (stereo not drawn)	-22	?	?	?	?
Cc1cc(NC(=O)NN2CCOCC2)nn1-c1c(Cl)cc(Cl)cc1Cl	-1	3%	-2%	-2%	17%
CCOC(=O)[C@]12CCC=C1N(Cc1ccccc1)C(=O)[C@H](CC(=O)N1CCCCC1)C2	7	?	13%	16%	21µM*
CCOc1ccccc1NC(=O)c1cnc(N2CCOCC2)c2ccccc12	·	18µM*	·	·	21µM*
CC(C)C[C@@]12C(=O)N(c3cccc(F)c3)C(=O)N1[C@H](c1ccc(Br)cc1)[C@@H]1C(=O)N(C(C)(C)C)C(=O)[C@@H]12	-2	21µM*	10%	17%	?
Cc1ccc(OCCNCC(O)COc2ccccc2)cc1 (stereo not drawn)	-26	-15%	-8%	-6%	-28%
CC(C)NC(=S)N/N=C/c1cccs1	-1	0.82µM*	-13%	-2%	0.92µM*
Cc1cc(C)c(S(=O)(=O)c2cccc(C)c2C)c(=O)[nH]1	-2	-6%	2%	5%	11%
SMILES	IL1B secr inh	DT40 TDP1 no CPT	HT1080 IDH1KD tx	HT1080NT lethal	TDP1 cell CPT
CCCNC(=O)C1(C)CCCN(Cc2ccccc2N(C)C)C1 (stereo not drawn)	-9	?	-1%	-5%	?
COc1ccc(OC)c(Nc2nc(NCCO)c3ccccc3n2)c1	-89*	16µM*	?	-27%	?
C[C@@H]1CN([C@@H](C)CO)C(=O)c2cc(NC(=O)C3CC3)ccc2O[C@@H]1CN(C)Cc1ccc(Cl)c(Cl)c1	?	23µM*	?	-27%	21µM*
CCCc1cc(=O)[nH]c(SCc2nc(-c3ccc(C)cc3)no2)n1	·	-18%	·	·	-18%
COc1ccc(CC(=O)N2CCN(c3ccccc3OC)CC2)cc1	-1	-17%	2%	18%	7%
CCOC(=O)CSc1nc2cc3c(cc2c(=O)n1CCCCCC(=O)NCc1ccc(OC)cc1)OCO3	·	?	·	·	-27%
COc1ccc2nc(NC(=O)c3sc4nc(C)cc(C)c4c3N)sc2c1	-3	?	23%	0%	-5%
CC(C)(C)NC(=O)NC(=O)CN1CCN(c2ncc(C(F)(F)F)cc2Cl)CC1	7	18µM*	2%	-2%	?
O=C(Nc1cccc(C(=O)OCc2cc(=O)n3c4c(sc3n2)CCCC4)c1)c1ccccc1	·	16µM*	·	·	?
CCN(CC)C(=O)c1cccc(-c2csc(C(C)(NC(C)=O)c3ccc(OC)cc3)n2)c1 (stereo not drawn)	-15	13µM*	0%	4%	?
COc1ccc(Cl)cc1NC(=O)COC(=O)Cc1cc(OC)c(OC)c(OC)c1	45	-25%	8%	-1%	-23%
CN1C(=O)c2ccccc2C(C(=O)O)C1c1cn(C)c2ccccc12 (stereo not drawn)	60	?	-7%	-2%	?
CCN(CC(=O)Nc1ccccc1C(F)(F)F)C(=O)CCc1ccccc1	9	-1%	0%	0%	2%
